The target in test [1] is T1, Hexokinase-4 (Homo sapiens) + Glucokinase regulatory protein (Homo sapiens) (UniProt P35557+Q14397). The test is described as follows: qHTS assay for inhibitors of recombinant human GCK-GKRP interaction: ADP-Glo assay (AID 743206).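 Also: plate controls were DMSO plus enzyme for no effect and no enzyme for full effect.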 Put shortly:
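Pin-transferred compounds meet a 15 nM GST-GCK/15 nM FLAG-GKRP/2 uM S6P mix (dispense concentrations). ATP is then added to 0.4 mM final with 5 mM glucose, and the reaction runs 60 min at room temperature. ADP is quantified luminescently.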
For orientation: Quantitative high-throughput screening tests each substance at several concentrations.

Test [2] deals with T1, Hexokinase-4 (Homo sapiens) + Glucokinase regulatory protein (Homo sapiens). The test is described as follows: qHTS assay for inhibitors of recombinant human GCK-GKRP interaction: HTRF assay (AID 743207).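 Also: 0% = DMSO with GCK present and -100% = DMSO wells lacking GCK.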 Put shortly: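 Titration screening format: recombinant GST-GCK and FLAG-GKRP at 5 nM, S6P at 2 uM, labelled anti-tag antibodies, 60 min at RT, dual-wavelength HTRF readout.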

Test [3] is described as follows: qHTS Assay for Identifying Gametocytocidal Compounds (AID 743244). Also: potency is read from the fitted curve at half-maximal effect.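 As to max response: % is scaled to controls: 0 for no effect and ±100 for the full control effect; actives lower the fluorescent signal which means gametocytes are killed.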 The following applies: P. falciparum 3D7 stage III-V gametocytes, alamarBlue, 72 h; max response: stronger effect = lower value. The procedure, abridged:
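Compounds are pinned into medium, gametocytes (stage III–V, 3D7, 20,000 cells/well) added, and plates held 72 h at 37 °C in 5% CO2. AlamarBlue follows for 24 h before fluorescence reading.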

Test [4] in a line: qHTS assay for measurement of the activity of small molecule inhibitors on Zika virus induced Caspase-3 activity in human iPSC derived neural progenitor cells (hNPCs) (AID 1224857). Also: % of control where 0% means no effect; nearly all actives have a fitted effect of over 65% in size. Put shortly:
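Pretreat hNPCs with compound 1 h; infect ZIKV 2 FFU/cell; 6 h 37 C, 5% CO2; Caspase-Glo 3/7, 30 min RT; luminescence; normalize to no-virus and virus-only wells.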

A short description of test [5]: qHTS assay for measurement of the activity of small molecule inhibitors on Zika virus induced Caspase-3 activity in human astrocytoma cells (AID 1224859).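 Also: plate controls were ZIKV-infected untreated cells for no effect and uninfected cells for full effect.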 Put shortly: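 Human SNB-19 astrocytoma cells in RPMI 1640 with 10% FBS receive compound one hour ahead of Zika virus at 2 FFU/cell. After 6 h infection, caspase-3/7 activity is detected by Caspase-Glo luminescence.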

Test [6] can be described thus: qHTS assay to identify small molecule inhibitors of chordoma cells - UCH-1 (AID 1259355). Also: nearly all actives have a fitted effect of over 55% in size. Also: potency is read from the fitted curve at half-maximal effect. The procedure, abridged: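 Screening used approved and investigational drugs in 15-point titration against 800 seeded cells per well. A fixed combination of auranofin with camptothecin, doxorubicin, rubitecan and topotecan followed compound addition, and growth was scored by CellTiter-Glo after 48hr.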

The nature of test [7]: qHTS assay for cell viability of HEK293 cells (AID 743288). Also: % is scaled to controls: 0 for no effect and ±100 for the full control effect; nearly all actives have a fitted effect of over 50% in size. The following applies: ATP luminescence (CellTiter-Glo), 18 h, stronger effect = lower value. The procedure, abridged:
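HEK293, 18 h, 37 C, ATP luminescence. Cells at 2,000/well were allowed at least 5 h to settle before dosing; CellTiter-Glo developed 30 min at RT.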

A short description of test [8]: qHTS assay for cell viability of the p53RE-bla HCT-116 cell line (AID 743292). Also: % is scaled to controls: 0 for no effect and ±100 for the full control effect; nearly all actives have a fitted effect of over 55% in size. Put shortly:
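ATP-based luminescent viability (CellTiter-Glo, 30 min RT) after 16 h compound treatment at 37 C of p53RE-bla HCT-116 cells, seeded at 4,000 cells/well and rested 5 h before dosing.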

Test [9] is described as follows: qHTS assay to identify small molecule inhibitors of chordoma cells - UCH-2 (AID 1259356). Also: % is scaled to controls: 0 for no effect and ±100 for the full control effect.
The nature of test [10]: qHTS profiling for inhibitors of Plasmodium falciparum (3D7) proliferation (AID 743322).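 Also: infected erythrocytes exposed to compound for 72 h before lysis; 100% = DMSO vehicle wells and 0% = 0.29 µM artemisinin.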 The following applies: P. falciparum 3D7 proliferation; at 28.7 µM (top of the series) unless noted. The procedure, abridged: (§1)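 Parasite DNA was quantified by SYBR Green I fluorescence (ex 485, em 535 nm) after overnight lysis in saponin/Triton buffer at room temperature. Cultures at 0.3% parasitemia and 2.5% hematocrit were first exposed to compound for 72 h at 37 C; signals were normalised to artemisinin (0.29 uM) and vehicle wells.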

A short description of test [11]: qHTS profiling for inhibitors of Plasmodium falciparum (DD2) proliferation (AID 743323; call rule not given here). Conditions: lower = more inhibition; at 28.7 µM (top of the series) unless noted. Put shortly:
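1536-well qHTS; infected RBCs 0.3% parasitemia/2.5% Hct final; cpd 72 h 37 C 5% CO2; lysis buffer + SYBR Green I, o/n RT dark; FI 485/535; norm. to 0.29 uM artemisinin and DMSO, plate-stack corrected.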

The nature of test [12]: qHTS profiling for inhibitors of Plasmodium falciparum (HB3) proliferation (AID 743324).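 Also: 100% = DMSO vehicle wells and 0% = artemisinin-treated control wells.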 Conditions: Plasmodium falciparum HB3 blood-stage proliferation; at 28.7 µM (top of the series) unless noted. The procedure, abridged:
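SYBR Green fluorescence (485 ex/535 em) of lysed cultures, incubated overnight at room temperature in the dark, quantifies parasite DNA. Infected erythrocytes at 0.3% parasitemia and 2.5% hematocrit were exposed 72 h; values normalized to DMSO and 0.29 uM artemisinin controls.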

Test [13] in a line: qHTS profiling of the MIPE4 collection as inhibitors of Plasmodium falciparum (3D7) proliferation (AID 743344; call rule not given here;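 also: scaled between DMSO vehicle wells and 0.29 µM artemisinin as full inhibition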). Conditions: P. falciparum 3D7 in erythrocytes, SYBR Green DNA fluorescence, 72 h; at 28.5 µM (top of the series) unless noted. Put shortly:
as §1

Test [14] is described as follows: qHTS profiling of the MIPE4 collection as inhibitors of Plasmodium falciparum (DD2) proliferation (AID 743345; call rule not given here). Conditions: P. falciparum Dd2 in erythrocytes, SYBR Green DNA, 72 h; at 28.5 µM (top of the series) unless noted. Put shortly:
as §1

The nature of test [15]: qHTS profiling of the MIPE4 collection as inhibitors of Plasmodium falciparum (DD2) proliferation (Rep 2) (AID 743346; call rule not given here). Conditions: P. falciparum Dd2 in erythrocytes, SYBR Green DNA, 72 h; at 28.5 µM (top of the series) unless noted. The procedure, abridged: as §1
The nature of test [16]: qHTS profiling of the MIPE4 collection as inhibitors of Plasmodium falciparum (HB3) proliferation (AID 743347; call rule not given here;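 also: plate controls were DMSO vehicle wells for no effect and artemisinin wells for full effect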). The following applies: P. falciparum HB3 in erythrocytes, SYBR Green DNA, 72 h; at 28.5 µM (top of the series) unless noted. Put shortly: as §1

The results in this text go back to PubChem BioAssay (NCATS).

Inconclusive results are not listed. Active and inactive are the calls of the source. Unless noted, calls follow the shape of the dose curve; as a rule, active = well fitted curve in the direction sought with a large enough effect; inconclusive = small, poorly fitted or top-dose-only effect, or another doubt; inactive = no such curve, though single readings can be large; an effect the other way counts as inactive or inconclusive.

T1 sequence (P35557 whole entry, looked up): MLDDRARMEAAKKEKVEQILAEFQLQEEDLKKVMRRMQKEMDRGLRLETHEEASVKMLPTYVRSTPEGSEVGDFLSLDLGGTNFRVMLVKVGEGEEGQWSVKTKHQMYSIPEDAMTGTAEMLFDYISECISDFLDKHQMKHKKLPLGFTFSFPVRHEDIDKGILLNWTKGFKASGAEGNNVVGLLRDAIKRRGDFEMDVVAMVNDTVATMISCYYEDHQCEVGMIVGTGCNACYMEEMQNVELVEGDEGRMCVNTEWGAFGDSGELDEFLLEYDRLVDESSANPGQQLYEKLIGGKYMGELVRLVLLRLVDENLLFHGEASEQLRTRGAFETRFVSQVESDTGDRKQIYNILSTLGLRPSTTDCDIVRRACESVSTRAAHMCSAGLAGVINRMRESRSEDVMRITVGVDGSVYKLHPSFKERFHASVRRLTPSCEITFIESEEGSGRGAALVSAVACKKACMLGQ
T1 sequence (Q14397 whole entry, looked up): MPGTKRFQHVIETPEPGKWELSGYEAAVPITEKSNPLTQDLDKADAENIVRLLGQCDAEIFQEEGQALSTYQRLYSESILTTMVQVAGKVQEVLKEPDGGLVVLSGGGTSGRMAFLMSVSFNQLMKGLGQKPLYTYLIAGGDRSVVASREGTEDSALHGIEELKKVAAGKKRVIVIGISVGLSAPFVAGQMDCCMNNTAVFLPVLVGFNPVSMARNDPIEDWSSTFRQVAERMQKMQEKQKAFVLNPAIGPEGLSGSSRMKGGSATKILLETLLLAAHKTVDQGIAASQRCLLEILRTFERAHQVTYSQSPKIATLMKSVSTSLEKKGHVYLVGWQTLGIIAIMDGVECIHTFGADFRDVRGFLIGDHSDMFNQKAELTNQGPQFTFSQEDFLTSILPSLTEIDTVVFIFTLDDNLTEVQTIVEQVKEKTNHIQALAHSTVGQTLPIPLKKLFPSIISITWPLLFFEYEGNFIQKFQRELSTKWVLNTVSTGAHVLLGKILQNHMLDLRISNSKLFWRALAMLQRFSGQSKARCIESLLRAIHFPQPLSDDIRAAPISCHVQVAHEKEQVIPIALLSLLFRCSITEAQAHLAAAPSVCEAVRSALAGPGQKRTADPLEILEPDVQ

As for `COc1cc(NS(C)(=O)=O)ccc1Nc1c2ccccc2nc2ccccc12`, the result in [1], in test [2], in [4] and in test [5] was inactive. Besides, the Potency in test [3] is 6.31 µM (active); in test [6], 28.2 µM (active).
As to `COC1=CC(=O)C[C@@H](C)[C@]12Oc1c(Cl)c(OC)cc(OC)c1C2=O`, the max response in [3] is 1.7% (inactive); in test [7], -14.5% (inactive). In addition, the compound was called inactive in test [8], in test [4] and in test [5]. Besides, the Potency result in [6] and in [9] was “inactive” throughout.
For the compound `CN1CCN(CCCN2c3ccccc3Sc3ccc(S(=O)(=O)N(C)C)cc32)CC1`, the Potency in [3] was 5.64 µM (active). This compound gave a remaining parasite growth % (stronger effect = lower value) in test [10] of 1.46% [at 9.63 µM]. The activity, percent of control in test [11] was 2.48% [at 9.63 µM]. For the same compound, the remaining proliferation (% of control), lower = more inhibition in [12] was 1.27% [at 9.63 µM]. Moreover, the parasite growth, % of DMSO control in test [13] was 63.5% [at 9.64 µM]. In [14], this compound gave a parasite growth remaining, % of DMSO control (lower = more inhibition) of 44% [at 9.64 µM]. The parasite growth, % of control (lower = inhibition) in test [15] came out at 48.8% [at 9.64 µM]. Further, the growth, % of control in test [16] came to 68.8% [at 9.64 µM]. The compound was called inactive in test [4] and in [5]. The Potency entry in test [6] and in [9] was “inactive” in each case.
Consider `COc1cc2c(cc1OC)[C@@H]1CC(=O)[C@@H](CC(C)C)CN1CC2`, for which the compound was classed as inactive in test [4] and in test [5]. Besides, the Potency entry in test [9] is “inactive”.
For the compound `c1ccc(CNCCNCc2ccccc2)cc1`, the compound was classed as inactive in [4] and in test [5]. Further, in test [9], the Potency result is “inactive”.
`CCCCOc1cc(C(=O)NCCN(CC)CC)c2ccccc2n1`: the outcome in test [4] and in test [5] was inactive. Moreover, the Potency entry in [9] was “inactive”.
Regarding `CNCCC=C1c2ccccc2CCc2ccccc21`, the result in [1], in test [2], in [4] and in test [5] was inactive. Besides, the Potency result in [9] was “inactive”.
Turning to `O=C(O)CCCCC(=O)O`, the values for the max response in test [3] and in test [7] were -5.63% (inactive) and 0.134% (inactive), respectively. Further, the call in test [8], in test [4] and in test [5] was inactive. Also, the Potency entry in [6] and in test [9] was “inactive” each time.
Take `O=C(N/N=C/c1ccccc1O)c1ccncc1`: in [3], the max response is -7.05% (inactive). The call in test [4] and in test [5] was inactive. Also, the Potency result in test [6] and in test [9] was “inactive” throughout.
Take `CC(=O)Oc1ccc2c(c1)CC[C@@H]1[C@@H]2CC[C@]2(C)[C@@H](O)CC[C@@H]12`: in [3], the max response was 0.116% (inactive). The compound was classed as inactive in test [4] and in [5]. For the same compound, the Potency entry in [6] and in test [9] was “inactive” throughout.
On to `CCOc1ccc(NC(=O)CC(C)O)cc1` (stereo not drawn), for which the max response in test [3] is -2.08% (inactive). The outcome in [4] and in test [5] was inactive. The Potency entry in test [9] is “inactive”.
For `CC(=O)OCC(=O)[C@@]12OC(C)(C)O[C@@H]1C[C@H]1[C@@H]3C[C@H](F)C4=CC(=O)C=C[C@]4(C)[C@@]3(F)[C@@H](O)C[C@@]12C`, in [3], the max response was 1.24% (inactive). Besides, the compound was called inactive in test [4] and in [5]. For the same compound, in [9], the Potency entry is “inactive”.
With `O=C1c2ccccc2C(=O)C1c1ccccc1`, the max response in [3] is 1.91% (inactive). Further, the call in test [4] and in test [5] was inactive. Also, the Potency entry in test [9] is “inactive”.
